CRE Fsk mod – modulators of forskolin-stimulated CRE signaling in CHO cells. hit rate 2.5% among 71,000. CHO CRE-bla reporter (cAMP response element driving beta-lactamase), forskolin EC10, beta-lactamase ratio. Potency, µM (doses to about 38.2 µM), for the others: at the highest dose activity change, negative = inhibition, hits mostly activators; active = well fitted activation curve with a large enough effect in the signal ratio, with a control signal flat, not every such curve was filed as active; inconclusive = small, poorly fitted or top-dose-only effect, or effect the other way, or a change in a side signal; the % refers to the signal ratio; note: potency is the fitted concentration of half-maximal effect; % of control where 0% means no effect
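Reporter-gene assay: CHO cells with beta-lactamase behind cAMP responsive elements, co-treated with compound and EC10 NKH 477 for 3 hours at 37 degrees Celsius. Activity came from the 460/530 nm CCF4 emission ratio.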
ERK AVP inh – vasopressin-driven ERK pathway inhibition; HEK293-V1b, vasopressin-stimulated pERK AlphaScreen; Potency, µM (top dose mostly 57.5 µM), inactives show at the highest dose activity, negative = inhibition, hits mostly inhibitors; hit rate 0.99% among 72,000; AID 995; note: potency is the fitted concentration of half-maximal effect; % is set by controls: 0 for no effect and ±100 for the full control effect; nearly all actives have a fitted effect of over 55% in size
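V1b-HEK293 cells; cpd 30 min 37C; 25 nM vasopressin 5 min; lyse 10 min; AlphaScreen beads 5 hr RT. Normalized to DMSO basal and 25 nM vasopressin; AC50 by Hill fit.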
HEK293 cAMP ctrl – raises cAMP in parental HEK293 cells, TSHR agonist counter-screen; parental HEK293 CNG cAMP sensor, membrane potential fluorescence; Potency, µM (series often up to 57.1 µM), for inactives: at the top dose activation, actives largely listed as activators; hit rate 2.5% among 73,000; note: potency is the fitted concentration of half-maximal effect; % of control where 0% means no effect; nearly all actives have a fitted effect of over 55% in size
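Parental HEK 293 cells stably expressing a cAMP-gated CNG channel were loaded with membrane potential dye containing 100 uM RO 20-1724 for 60 min. Compound added for 30 min; depolarization read as fluorescence intensity at 590 nm.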
Tau filament bind – binders of human tau filaments | P10636 | recombinant tau filaments, thioflavin S fluorescence, 15 h; filaments grown with octadecylsulfate alongside compound | Potency, µM (highest dose often 57.1 µM), without a hit: at the highest dose activity change, negative = inhibition | hit rate 2% among 71,000 | AID 596;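 note: potency is the fitted concentration of half-maximal effect; % is set by controls: 0 for no effect and ±100 for the full control effect; actives lower thioflavin S fluorescence by blocking filaments or displacing dye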
Target sequence (P10636 whole entry, looked up): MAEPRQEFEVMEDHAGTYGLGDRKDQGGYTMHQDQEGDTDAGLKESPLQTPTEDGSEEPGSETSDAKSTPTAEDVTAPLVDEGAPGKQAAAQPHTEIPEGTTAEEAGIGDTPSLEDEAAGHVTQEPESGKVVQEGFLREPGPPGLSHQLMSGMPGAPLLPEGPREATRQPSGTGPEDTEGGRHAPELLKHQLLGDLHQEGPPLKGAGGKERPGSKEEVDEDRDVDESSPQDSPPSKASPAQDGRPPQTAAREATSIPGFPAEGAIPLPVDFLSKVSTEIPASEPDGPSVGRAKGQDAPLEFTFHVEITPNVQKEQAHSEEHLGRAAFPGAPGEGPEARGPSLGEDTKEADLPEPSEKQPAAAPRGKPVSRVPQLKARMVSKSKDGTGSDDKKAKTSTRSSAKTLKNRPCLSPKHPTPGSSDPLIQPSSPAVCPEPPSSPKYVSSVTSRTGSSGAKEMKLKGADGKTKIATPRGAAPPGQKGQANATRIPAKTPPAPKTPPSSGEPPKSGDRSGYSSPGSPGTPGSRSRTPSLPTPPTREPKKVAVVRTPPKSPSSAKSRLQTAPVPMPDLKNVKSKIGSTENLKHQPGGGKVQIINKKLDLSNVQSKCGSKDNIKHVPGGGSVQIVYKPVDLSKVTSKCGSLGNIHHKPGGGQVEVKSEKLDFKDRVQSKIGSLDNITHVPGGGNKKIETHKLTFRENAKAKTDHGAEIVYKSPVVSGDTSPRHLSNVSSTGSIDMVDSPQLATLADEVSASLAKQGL
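His-tagged recombinant human tau (exons 2, 3 and 10 included), 1 uM, was induced to fibrillize by 30 uM sodium octadecylsulfate with compound present. After 15 h at 37 C, thioflavine S fluorescence (ex 450, em 510 nm) was read.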
TSHR agonist – agonists of human thyroid stimulating hormone receptor; P16473; HEK293-CNG-TSHR cells (CNG channel as cAMP sensor), membrane potential dye, cAMP; Potency, µM (titrated, usually from 57.1 µM), without a hit: at the top dose activation, hits mostly activators; hit rate 0.48% among 73,000; active = well fitted activation curve with a large enough effect in the main read-out, with a control signal flat, not every such curve was filed as active; inconclusive = small, poorly fitted or top-dose-only effect, or a change in a side signal; inactive = no such curve, though single readings can be large or run the other way; % of control where 0% means no effect;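 note: the control signal comes from parental cells without the receptor; potency is the fitted concentration of half-maximal effect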
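HEK 293 cells stably expressing TSHR and a cAMP-gated CNG channel; parental CNG-only cells as counterscreen. Cells preloaded 60 min with membrane potential dye plus 100 uM RO 20-1724, then compound 30 min; fluorescence read at 590 nm.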
CHO tox 24h – CHO cell toxicity at 24 h by ATP luminescence | AID 905 | CRE-bla CHO viability, ATP luminescence, 24 h | shares compounds with CRE Fsk mod | activity, negative = viability loss, % at 46.1 µM | 120 tested, under 10 active
CHO via 40h – reduces CRE-bla CHO cell viability after 40 hours; shares compounds with CRE Fsk mod; CRE-bla CHO viability, ATP luminescence, 40 h; Potency, µM, inactives show max response, actives largely listed as inhibitors; 120 tested, under 10 active
CREB luc CRC – confirmation of CRE signaling potentiators in HEK293 CREB reporter cells; HEK293 CRE-luc2P, NKH477 EC10 potentiation, luminescence, 4 h; shares compounds with CRE Fsk mod; Potency, µM (doses to about 38.3 µM), inactives show at the top dose activity, positive = activation, hits mostly activators; AID 907; hit rate 80% among 120
HEK293 cAMP cnt – raises cAMP in parental HEK293 cells lacking TSH receptor; AID 953; shares compounds with TSHR agonist; activity change, negative = inhibition, % at 32.9 µM; 150 tested, under 10 active; parental HEK293 CNG biosensor, cAMP membrane potential fluorescence
An asterisk follows results filed as active; ? = inconclusive; . = not tested or not shown; [ ] = remark or other dose. An excerpt weighted towards active compounds, which were near 7.4% of everything screened. Unless noted, calls come from the whole dose curve; as a rule, active = well fitted curve in the direction sought with a large enough effect; inconclusive = small, poorly fitted or top-dose-only effect, or another doubt; inactive = no such curve, though single readings can be large; an effect the other way counts as inactive or inconclusive.

SMILES	CRE Fsk mod	ERK AVP inh	HEK293 cAMP ctrl	Tau filament bind	TSHR agonist	HEK293 cAMP cnt	others
CCc1c2c(nc3cccc(SC)c13)COC2	?	?	?	25%	?	.
COc1ccc(-c2cn3c(C)c(C(=O)Nc4cccc(C)n4)sc3n2)cc1	12%	-13%	18%	14%	18%	.
O=c1c(-c2ccccc2)nc2cnc(N3CCNCC3)nc2n1Cc1ccc(F)cc1	?	15%	7%[0.457 µM]	47%	1%	.
CSCC[C@H](NC(=O)CCn1nnc2ccccc2c1=O)C(=O)O	-29%	-7%	4%	-10%	1%	.
Cc1cn([C@H]2C=C[C@H](CO)O2)c(=O)[nH]c1=O	3%	.	2%	0%	2%	.
CCOC(=O)c1ccc(NC(=O)c2ccc(CN3CCOCC3)cc2)cc1	3%	32µM*	20%	13%	.	11
CCC(=O)[C@@]1(O)C(=O)N2C(=C3C(=O)OCCC31)N(Cc1ccccc1)C(C)=C(C(=O)OC)C2c1ccccc1 (some centres not stated)	.	11%[11.5 µM]	-5%[11.4 µM]	.	3%[11.4 µM]	.
Cc1ccccc1-c1nc(CN2CCC(C(=O)N3CCC(C(N)=O)CC3)CC2)c(C)o1	-8%	4%	-8%[11.4 µM]	20%	-2%	.
Cc1occc1-c1nnc(SCC(=O)NCc2ccc3c(c2)OCO3)n1CC(C)C	-6%	-6%	29%	-15%	16µM*	10
CCCn1cnc2c(SCC(=O)O)nc(N)nc21	-1%[7.6 µM]	19%[11.5 µM]	4%[11.4 µM]	2%[11.4 µM]	7%[11.4 µM]	.
O=C1C2C3CCCC3=C3CCCC3C2C(=O)N1c1ccc(Cl)cc1 (configuration not stated)	-5%	-28%	4%	14%	3.2µM*	-9
CN[C@@H](CC(C)C)C(=O)N[C@@H]1C(=O)N[C@H](CC(N)=O)C(=O)N[C@H]2C(=O)N[C@H]3C(=O)N[C@H](C(=O)N[C@H](C(=O)O)c4cc(O)cc(O)c4-c4cc3ccc4O)[C@H](O)c3ccc(c(Cl)c3)Oc3cc2cc(c3O[C@@H]2O[C@@H](CO)[C@@H](O)[C@@H](O)[C@H]2O[C@H]2C[C@](C)(N)[C@H](O)[C@H](C)O2)Oc2ccc(cc2Cl)[C@@H]1O	0%	-3%	?	-4%	?	.
O=C(CN(Cc1ccc(F)cc1)S(=O)(=O)c1ccccc1)N1CCCCC1	-2%	-30%	28%	-21%	25µM*	-7
COc1ccc(S(=O)(=O)N(C)CC(=O)O)cc1C	.	.	-25%	.	-5%	.
Cc1ccccc1-c1nc(CN2CCC(C(=O)N3CCN(c4ccccn4)CC3)CC2)c(C)o1	-12%	-12%	24%	83%	11%	17[25.6 µM]
COC(=O)Nc1nc2ccc(C(=O)c3cccs3)cc2[nH]1	0.079µM*	28%	5%[25.6 µM]	?	?	.	CHO tox 24h=?;CHO via 40h=-19%;CREB luc CRC=?
COC(=O)C1=C(C)NC(=O)NC1c1cn(-c2ccccc2)nc1-c1cccs1 (configuration not stated)	27%	-12%	13%	11%	25µM*	5
Clc1ccc(-c2noc(CN3CCCCC3)n2)cc1	10%[7.6 µM]	?	0%[11.4 µM]	-6%[11.4 µM]	-2%[11.4 µM]	.
CC1(C)CC2CC(C)(CN2S(=O)(=O)c2ccc(N)cc2)C1 (configuration not stated)	2%	20%	7%	-6%	25µM*	-5
CC1(C)N=C(N)N=C(N)N1c1cccc(OCc2cccc(N)c2)c1	8%[7.6 µM]	-12%[11.5 µM]	14%[11.4 µM]	-4%[11.4 µM]	-9%[11.4 µM]	.
CC(CCc1nc2ccccc2s1)(c1ccc(O)cc1)c1ccc(O)cc1	1%[7.6 µM]	15%[11.5 µM]	-7%[11.4 µM]	-6%[11.4 µM]	-3%[11.4 µM]	.
O=C(c1ccc(Br)o1)N(Cc1ccccc1)c1ccccn1	3%	?	?	-9%	?	4
CC(=O)C(C)Oc1ccc2c3c(c(=O)oc2c1)CCCC3 (configuration not stated)	?	?	?	28%	?	.

Source: PubChem (National Center for Advancing Translational Sciences (NCATS))
